Results on 49 compounds are retold here after PubChem BioAssay (NCATS).

The subject of test [1] is NIH3T3. Briefly: Cytotoxic Profiling of Annotated Libraries Using Quantitative High-Throughput Screening (AID 1296008). Particulars: Five cell lines viability, CellTiter-Glo ATP luminescence, 48-72 h; max response: stronger effect = lower value. In a few lines:
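Cytotoxicity was measured as CellTiter-Glo ATP luminescence, read after 10 min at room temperature. Compound treatment of the cells lasted 48 or 72 hr at 37 degrees Celsius in a qHTS format.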

For the next test, the system named is MCC-13. The test can be described thus: qHTS assay to identify novel small-molecules to repurpose for Merkel cell carcinoma treatment (AID 1296009). Further: potency means the concentration at half of the fitted maximal effect. The following applies: MCC and control cell lines, CellTiter-Glo viability, 72 h; series mostly up to 46 µM. In a few lines:
(§1)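 After compound transfer in DMSO, plates were kept 72 hr at 37 degree celsius. Luminescent ATP signal from CellTiter-Glo served as viability measure, normalized against DMSO and no-cell controls.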
Background: Quantitative high-throughput screening tests each substance at several concentrations.

In a further test the test system is MKL-1. The test is described as above. Particulars: MCC and control cell lines, CellTiter-Glo viability, 72 h; series mostly up to 46 µM. In a few lines: as §1
On the technique in general: Cellular ATP, detected with luciferase, serves as a proxy for viable cell number.

Another test deals with MKL-2. The test is described as above. Particulars: MCC and control cell lines, CellTiter-Glo viability, 72 h; series mostly up to 46 µM. In a few lines:
as §1

Test [2] deals with NIH3T3. The description is as above. Particulars: MCC and control cell lines, CellTiter-Glo viability, 72 h; at 44.8 µM (top of the series) unless noted. The procedure, abridged:
as §1

For a further test, the system named is UISO. Described as above. The following applies: MCC and control cell lines, CellTiter-Glo viability, 72 h; series mostly up to 46 µM. In a few lines: as §1
The next test deals with MCC-26. Described as above. Particulars: MCC and control cell lines, CellTiter-Glo viability, 72 h; series mostly up to 46 µM. In a few lines:
as §1

The subject of a further test is CRL-7250. The test is described as above. The following applies: MCC and control cell lines, CellTiter-Glo viability, 72 h. In a few lines: as §1
For a further test, the system named is HACAT. The description is as above. Particulars: MCC and control cell lines, CellTiter-Glo viability, 72 h; at 44.8 µM (top of the series) unless noted. In a few lines: as §1
[3] abbreviates: at 44.8 µM (top of the series) unless noted.

Several values for one entry are separate records, joined by “and”; a condition that tells them apart may be missing. Identical values can stand only once. Results filed as inconclusive are left out. A call without a number means that no potency is given here. Values without a mark were called inactive. Activity calls are given as the source filed them. The call rests on the fitted dose curve; in most records, active means well fitted inhibition curve with a large enough effect; inconclusive means small, poorly fitted or top-dose-only effect; inactive means flat fitted curve, though single readings scatter.
Further: nearly all actives have a fitted effect of over 60% in size.

As to `Nc1ccc([As](=O)(O)O)cc1`, the call in the test with NIH3T3 [1], in the test with MCC-13 and in the test on NIH3T3 [2] was inactive. In addition, the Potency result in the test on MKL-1, in the test with MKL-2 and in the test on UISO was “inactive” in each case.

Take `COc1cc(CC(C)N)cc(OC)c1OC` (stereo not given): the max response with NIH3T3 [1] is -5.38%. Further, the call in the test with MCC-13 was inactive. The Potency result in the test with MKL-1, with MKL-2 and in the test with UISO was “inactive” throughout.

For the compound `CCN[C@@H](C)Cc1ccccc1`, in the test with NIH3T3 [1], the max response was -15.7%. Moreover, the compound was classed as inactive in the test with MCC-13. The Potency result in the test with MCC-26, in the test on MKL-1, in the test with MKL-2 and with UISO was “inactive” each time.

As for `CCC1(CC)C(=O)C=CNC1=O`, the max response in the test on NIH3T3 [1] was 1.41%. Further, the compound was called inactive in the test on MCC-13. For the same compound, the Potency result in the test on MCC-26, with MKL-1, in the test with MKL-2 and with UISO was “inactive” each time.

On to `CN1C(=O)COc2c(C(=O)NC3CN4CCC3CC4)cc(Cl)cc21` (stereo not given), for which, in the test with NIH3T3 [1], the max response is -0.6% and 1.75%. For the same compound, in the test on MCC-13, the compound was classed as inactive. Besides, the Potency result with MKL-1, in the test on MKL-2 and in the test on UISO was “inactive” in each case.

In the case of `COP(=S)(OC)Oc1ccc(SC)c(C)c1`, the max response with NIH3T3 [1] is -0.878%. Also, the compound was classed as inactive in the test on MCC-13. For the same compound, the Potency entry in the test with MKL-1, in the test with MKL-2 and with UISO was “inactive” in each case.

Turning to `CCC(C(=O)OCCN(CC)CC)c1ccccc1` (stereo not given), the result in the test with CRL-7250 (setting [3]) was inactive.

For the compound `CN(C)CCc1c[nH]c2cccc(OP(=O)(O)O)c12`, the max response in the test with NIH3T3 [1] was -11.6%. Further, the result with MCC-13 was inactive. The Potency result with MKL-1, in the test on MKL-2 and in the test on UISO was “inactive” throughout.

`CC(C)(C)NCC(O)COc1cccc2c1C[C@H](O)[C@H](O)C2` (stereo not given in full): in the test on CRL-7250 (setting [3]), the result was inactive.

As to `Cc1cc(CC(=O)O)c(C)n1-c1ccc(Cl)cc1`, the result in the test on CRL-7250 (setting [3]) was inactive.

Consider `CC(C)NC(C)C`, for which the outcome with NIH3T3 [1], in the test on MCC-13 and with NIH3T3 [2] was inactive. The Potency entry with MCC-26, in the test on MKL-1, with MKL-2 and in the test with UISO was “inactive” in each case.

On to `COc1c2c(cc3c1OCO3)CCN(C)C2`, for which the max response in the test with NIH3T3 [1] is -8.45%. The compound was called inactive in the test with MCC-13. Moreover, the Potency entry in the test with MCC-26, with MKL-1, with MKL-2 and in the test with UISO was “inactive” in each case.

For `[N-]=[N+]=CC(=O)OC[C@H](N)C(=O)O`, the max response with NIH3T3 [1] was -9.9%. The call in the test with MCC-13 was inactive. The Potency entry in the test with MCC-26, in the test with MKL-1, in the test with MKL-2 and with UISO was “inactive” throughout.

Take `CCCCC/C=C\C/C=C\C/C=C\C/C=C\CCCC(=O)NCC(=O)O`: the outcome in the test on NIH3T3 [1], in the test on MCC-13 and with NIH3T3 [2] was inactive. Also, the Potency entry in the test on MKL-1 and in the test on UISO was “inactive” in each case.

Turning to `Nc1nc(N)nc(NC2CC2)n1`, in the test on NIH3T3 [1], the max response is -2.48%. For the same compound, in the test on MCC-13, the call was inactive. Further, the Potency entry with MKL-1, with MKL-2 and in the test with UISO was “inactive” in each case.

With `C/C(=C(\CCO)SS/C(CCO)=C(\C)N(C=O)Cc1cnc(C)nc1N)N(C=O)Cc1cnc(C)nc1N`, the compound was called inactive with CRL-7250 (setting [3]).

Take `COP(=S)(OC)SCN1C(=O)c2ccccc2C1=O`: the result in the test with HACAT and in the test on MCC-13 was inactive. Moreover, the Potency result in the test with MCC-26 was “inactive”. Further, the Potency in the test on MKL-2 is 11.9 µM (active).

Consider `COc1cc(OC)c(C(=O)CCCN2CCCC2)c(OC)c1`, for which, in the test on CRL-7250 (setting [3]), the compound was called inactive.

Take `Oc1ccccc1-c1nnco1`: the compound was classed as inactive with CRL-7250 (setting [3]).

Take `CC(C)(C)C(=O)Oc1ccc(S(=O)(=O)Nc2ccccc2C(=O)NCC(=O)O)cc1`: in the test on CRL-7250 (setting [3]), the result was inactive.

In the case of `O=C(O)c1ccc[n+]([O-])c1`, the outcome in the test with CRL-7250 (setting [3]) was inactive.

Take `CC(=O)OCC(=O)[C@@]1(OC(C)=O)[C@@H](C)C[C@H]2[C@@H]3C[C@H](F)C4=CC(=O)C=C[C@]4(C)[C@@]3(F)[C@@H](O)C[C@@]21C`: in the test on CRL-7250 (setting [3]), the compound was classed as inactive.

As for `C[C@]12CCC(=O)C=C1CC[C@@H]1[C@H]3CC[C@](C)(O)[C@@]3(C)CC[C@@H]12`, in the test on MCC-13, the call was inactive. In addition, the Potency entry with MCC-26 is “inactive”.

For `CCCCCCCCCCCCCCCCCC(=O)OCC(O)CO` (stereo not given), the call in the test with CRL-7250 (setting [3]) was inactive.

With `NS(=O)(=O)c1cc2c(cc1Cl)NC(C(Cl)Cl)NS2(=O)=O` (stereo not given), the compound was called inactive in the test on CRL-7250 (setting [3]).

Regarding `CCN(CC)C(=O)[C@@H]1C=C2c3cccc4[nH]cc(c34)C[C@H]2N(C)C1`, the call in the test on MCC-13 was inactive. Further, the Potency entry in the test on MCC-26 is “inactive”.

As to `COc1ccc2c(c1OC)C(=O)O[C@H]2[C@@H]1c2cc3c(cc2CCN1C)OCO3`, the compound was called inactive in the test with MCC-13. In addition, the Potency entry in the test on MCC-26, with MKL-1, in the test with MKL-2 and with UISO was “inactive” in each case.

As to `CCOC(=O)O[C@]1(C(=O)OCCl)CC[C@H]2[C@@H]3CCC4=CC(=O)C=C[C@]4(C)[C@H]3[C@@H](O)C[C@@]21C`, in the test on CRL-7250 (setting [3]), the result was inactive.

As for `Nc1nc2ccc(OC(F)(F)F)cc2s1`, the compound was classed as inactive in the test with CRL-7250 (setting [3]).

For `C[C@H](NC(CCc1ccccc1)C(=O)O)C(=O)N1CCC[C@H]1C(=O)O` (stereo not given in full), the call in the test on CRL-7250 (setting [3]) was inactive.

Take `N[C@@H](COP(=O)(O)O)C(=O)O`: in the test with CRL-7250 (setting [3]), the outcome was “inactive [at 17.4 µM]”.

As for `COc1cc2c(Nc3ccc(Br)cc3F)ncnc2cc1OCC1CCN(C)CC1`, the call in the test on CRL-7250 (setting [3]) was inactive.

Turning to `C=CCN1C[C@H](C(=O)N(CCCN(C)C)C(=O)NCC)C[C@@H]2c3cccc4[nH]cc(c34)C[C@H]21`, in the test with CRL-7250 (setting [3]), the outcome was inactive.

As to `O=c1[nH]c(=O)n([C@H]2C[C@H](O)[C@@H](CO)O2)cc1I`, the outcome with CRL-7250 (setting [3]) was inactive.

With `O=C(O)Cc1cccc2ccccc12`, the compound was classed as inactive in the test with CRL-7250 (at 44.8 µM (top of the series)) and with CRL-7250 (at 92 µM (top of the series)).

Turning to `O=C(OOC(=O)c1ccccc1)c1ccccc1`, the result in the test with CRL-7250 (setting [3]) was inactive.

In the case of `C[N+]1(C)[C@@H]2CC(OC(=O)[C@H](CO)c3ccccc3)C[C@H]1[C@@H]1O[C@@H]12` (stereo not given in full), the result with CRL-7250 (setting [3]) was inactive.

As to `CCOC(=O)/C=C(C)/C=C/C=C(C)/C=C/c1c(C)cc(OC)c(C)c1C`, the result with CRL-7250 (setting [3]) was inactive.

For the compound `NCCCNCCSP(=O)(O)O`, the outcome in the test on CRL-7250 (setting [3]) was “inactive [at 9.27 µM]”.

For `NS(=O)(=O)c1cc(C(=O)NN2C[C@H]3[C@H]4CCC(C4)[C@H]3C2)ccc1Cl`, in the test on CRL-7250 (setting [3]), the call was inactive.

As to `OC[C@H]1O[C@@H]2O[C@H]3[C@H](O)[C@@H](O)[C@@H](O[C@H]4[C@H](O)[C@@H](O)[C@@H](O[C@H]5[C@H](O)[C@@H](O)[C@@H](O[C@H]6[C@H](O)[C@@H](O)[C@@H](O[C@H]7[C@H](O)[C@@H](O)[C@@H](O[C@H]8[C@H](O)[C@@H](O)[C@@H](O[C@H]1[C@H](O)[C@H]2O)O[C@@H]8CO)O[C@@H]7CO)O[C@@H]6CO)O[C@@H]5CO)O[C@@H]4CO)O[C@@H]3CO`, the compound was called inactive in the test with CRL-7250 (setting [3]).

For the compound `Oc1ccc(Cl)c2cccnc12`, the outcome in the test on CRL-7250 (setting [3]) was inactive.

Regarding `CCOc1ncc(F)c(=O)[nH]1`, the compound was called inactive in the test with CRL-7250 (setting [3]).

`Nc1c[n+](N2CCOCC2)no1`: in the test on CRL-7250 (setting [3]), the outcome was inactive.

On to `C[C@]12CC[C@@H]3c4ccc(OC(=O)N(CCCl)CCCl)cc4CC[C@H]3[C@@H]1CC[C@@H]2O`, for which the result in the test on MCC-13 was inactive. Further, the Potency result with MCC-26, in the test on MKL-1, in the test on MKL-2 and with UISO was “inactive” each time.

For the compound `O=C1CC(c2ccc(Cl)cc2)CC(=O)N1`, the result with CRL-7250 (setting [3]) was inactive.

With `O=C(O)c1ccccc1-c1ccc(C(F)(F)F)cc1`, in the test on CRL-7250 (setting [3]), the call was inactive.

As to `O=C1OC(CCN2CCCCC2)OC1(c1ccccc1)c1ccccc1` (stereo not given), in the test with MCC-26, the Potency result is “inactive”. For the same compound, the Potency with MKL-1 was 21.1 µM (active); in the test with MKL-2 it was 6.68 µM (active).

Turning to `CCN1CCN(C(=O)N[C@@H](C(=O)N[C@@H]2C(=O)N3[C@@H]2SC(C)(C)[C@H]3C(=O)O)c2ccccc2)C(=O)C1=O`, the compound was classed as inactive in the test with CRL-7250 (setting [3]).
